In the library only some 2.4% were active in any assay of this set; here they are far more common.
Pol kappa inh-1: qHTS for Inhibitors of Polymerase Kappa; AID 588579, 2011; Potency, µM (series often up to 107 µM), without a hit: at the top dose activity, negative = inhibition, most hits filed as inhibitors; DNA polymerase kappa (Homo sapiens), Q9UBT6; purified Pol kappa, fluorescent DNA synthesis assay, 10 min; actives 0.53% (n = 400,000); also: potency is read from the fitted curve at half-maximal effect; % is scaled to controls: 0 for no effect and ±100 for the full control effect
Target sequence (Q9UBT6 whole entry, looked up): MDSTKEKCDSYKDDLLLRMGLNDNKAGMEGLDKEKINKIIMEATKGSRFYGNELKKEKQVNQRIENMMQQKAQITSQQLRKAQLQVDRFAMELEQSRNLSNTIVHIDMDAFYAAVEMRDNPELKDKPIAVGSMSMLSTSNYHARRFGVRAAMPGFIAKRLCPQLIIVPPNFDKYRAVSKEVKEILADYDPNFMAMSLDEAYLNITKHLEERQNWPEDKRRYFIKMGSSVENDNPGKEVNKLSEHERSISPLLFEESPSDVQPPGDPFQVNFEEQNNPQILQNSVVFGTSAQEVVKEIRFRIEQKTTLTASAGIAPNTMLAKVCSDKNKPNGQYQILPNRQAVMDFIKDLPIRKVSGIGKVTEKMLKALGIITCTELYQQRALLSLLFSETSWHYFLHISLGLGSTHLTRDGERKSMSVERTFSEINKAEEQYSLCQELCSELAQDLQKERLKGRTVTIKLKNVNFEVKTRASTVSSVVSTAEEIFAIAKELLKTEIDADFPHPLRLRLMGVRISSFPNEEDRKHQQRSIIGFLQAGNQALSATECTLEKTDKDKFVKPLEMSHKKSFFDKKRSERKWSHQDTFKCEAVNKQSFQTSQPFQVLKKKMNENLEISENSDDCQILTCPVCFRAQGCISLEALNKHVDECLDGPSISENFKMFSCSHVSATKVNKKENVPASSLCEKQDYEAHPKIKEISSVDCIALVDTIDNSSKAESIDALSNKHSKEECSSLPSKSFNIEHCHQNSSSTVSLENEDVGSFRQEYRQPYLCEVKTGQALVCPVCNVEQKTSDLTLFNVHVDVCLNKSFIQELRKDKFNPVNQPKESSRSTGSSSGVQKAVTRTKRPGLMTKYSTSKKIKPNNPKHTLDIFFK
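Kinetic fluorescence screen: compound preincubated 15 min RT with 10 nM enzyme; 50 nM substrate (final) initiates; reads at 0/10 min.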
TDP1 block: qHTS Assay for Inhibitors of Tyrosyl-DNA Phosphodiesterase (TDP1) | recombinant TDP1, AlphaScreen DNA substrate cleavage | Potency, µM (series often up to 130 µM), for inactives: at the top dose activity change, negative = inhibition, most hits filed as inhibitors | AID 485290, 2010 | Tyrosyl-DNA phosphodiesterase 1 (Homo sapiens), Q9NUW8 | actives 0.28% (n = 350,000); also: potency is read from the fitted curve at half-maximal effect; % is scaled to controls: 0 for no effect and ±100 for the full control effect; nearly all actives have a fitted effect of over 40% in size
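Steps: enzyme plus compound, 15 min RT; add biotin/phosphotyrosine-FITC oligonucleotide (15 nM final), react 5 min; add donor/acceptor beads (10 ug/ml final), 10 min; read AlphaScreen. Tdp1 at 1 nM final.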
POLB inh: qHTS Assay for Inhibitors of DNA Polymerase Beta. actives 1.3% (n = 340,000). AID 485314, 2010. Potency, µM (highest dose often 114 µM), for the others: at the highest dose activity change, negative = inhibition, actives largely listed as inhibitors. P06746. Pol beta primer extension/strand displacement, fluorescence kinetic; also: potency is read from the fitted curve at half-maximal effect; % is scaled to controls: 0 for no effect and ±100 for the full control effect
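Homogeneous kinetic assay of primer extension and strand displacement by 10 nM Pol beta, preincubated 15 min at room temperature with compound before 50 nM substrate (final) was added. Read at 0 and 10 min; four-parameter Hill fit.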
Pol iota inh: qHTS for Inhibitors of Polymerase Iota. DNA polymerase iota (Homo sapiens), Q9UNA4. AID 588590, 2011. Potency, µM (top dose mostly 115 µM), for the others: at the highest dose activity, negative = inhibition, actives largely listed as inhibitors. actives 1% (n = 390,000). Pol iota fluorescent replication assay, 10 min; also: potency is read from the fitted curve at half-maximal effect
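Pol iota at 10 nM preincubated 15 min with compounds at room temperature; reaction started with fluorescent substrate, 50 nM final. Fluorescence read kinetically at 0 and 10 min; buffer-only wells as negative control.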
Pol eta inh-1: qHTS for Inhibitors of Polymerase Eta | DNA polymerase eta (Homo sapiens), Q9Y253 | recombinant Pol eta, fluorescent DNA replication assay | Potency, µM (doses to about 114 µM), for the others: at the highest dose activity change, negative = inhibition, actives largely listed as inhibitors | actives 1.2% (n = 390,000); also: potency is read from the fitted curve at half-maximal effect; % is scaled to controls: 0 for no effect and ±100 for the full control effect
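Pol eta at 10 nM preincubated with compounds 15 min at room temperature; reaction started with fluorescent substrate (50 nM final) and read kinetically at 0 and 10 min.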
GALK inh confirm: Confirmation Assay for Inhibitors of Human Galactokinase (GALK); shares compounds with Pol eta inh-1; AID 2015, 2009; purified GALK, Kinase-Glo ATP depletion luminescence; actives 70% (n = 150); Potency, µM (top dose mostly 115 µM), for the others: top-dose activity, negative = inhibition, hits mostly inhibitors
Redox cycling: Confirmatory Assay for Inhibitors of Human Galactokinase (GALK): Phenol-HRP redox assay counterscreen. actives 40% (n = 150). shares compounds with Pol eta inh-1. Phenol red-HRP H2O2 redox cycling, absorbance 600 nm. Potency, µM (doses to about 115 µM), for inactives: at the highest dose activity change, negative = H2O2 signal, hits mostly inhibitors
HEK293 viability: Secondary Assay for Inhibitors of Human Galactokinase (GALK): HEK-293 Cell Viability Assay. Potency, µM (doses to about 46.1 µM), for inactives: top-dose activity change, negative = cytotoxicity, most hits filed as inhibitors. HEK-293 viability, ATP luminescence (CellTiter-Glo), 24/48 h. AID 2547, 2010. shares compounds with Pol eta inh-1. actives 10% (n = 170); also: potency is read from the fitted curve at half-maximal effect; % is scaled to controls: 0 for no effect and ±100 for the full control effect
Pol kappa inh-2: qHTS for Inhibitors of Polymerase Kappa: Confirmatory Assay for Cherry-picked Compounds | shares compounds with Pol eta inh-1 | purified Pol-kappa, fluorescent strand-displacement substrate | Potency, µM, most hits filed as inhibitors | actives 76% (n = 920) | AID 720501, 2013; also: potency is read from the fitted curve at half-maximal effect
Pol eta inh-2: qHTS for Inhibitors of Polymerase Eta: Confirmatory Assay for Cherry-picked Compounds; shares compounds with Pol eta inh-1; Pol eta primer extension, TAMRA/BHQ fluorescence, 10 min; Potency, µM, most hits filed as inhibitors; actives 64% (n = 2,600); AID 720502, 2013; also: potency is read from the fitted curve at half-maximal effect
* hit, by the source's call; ? = inconclusive; . = not tested or not shown; [ ] = another dose, or the depositor's remark. Calls follow the shape of the dose curve; as a rule, active = well fitted curve in the direction sought with a large enough effect; inconclusive = small, poorly fitted or top-dose-only effect, or another doubt; inactive = no such curve, though single readings can be large; an effect the other way counts as inactive or inconclusive.

SMILES	Pol kappa inh-1	TDP1 block	POLB inh	Pol iota inh	Pol eta inh-1	Pol eta inh-2	others
Cc1ccc(S(=O)(=O)N2[C@@H](c3cccc(Cl)c3)C(C(=O)O)=CC[C@H]2c2ccc(C(C)C)cc2)cc1	?	-13%	.	?	89µM*	.	Pol kappa inh-2=?
COc1ccc(OCc2ccc(-c3nc(C#N)c(NCc4cccnc4)o3)o2)cc1	-12%	11%	-27%	4%	?	.
CCOC(=O)c1[nH]c(C)c(C(=O)Nc2ccc(F)cc2)c1C	-19%	-1%	38%	7%	-18%	.
COc1cccc(Nc2nn3c(=O)c4ccccc4nc3s2)c1	14%	-19%	.	-18%	50µM*	?
CCN(C)c1ccc(/C=C/c2ccnc3ccccc23)cc1	-2%	.	.	?	.	.
Cn1c(=O)oc2cc(S(=O)(=O)NCCC(=O)Nc3ccc(F)c(Cl)c3)ccc21	79µM*	?	?	79µM*	32µM*	43*
CC1CCN(S(=O)(=O)c2ccc(NC(=O)Cc3cccs3)cc2)CC1	?	3%	14µM*	?	?	?
COc1ccc(N2CC(C(=O)Nc3nnc(SCC(=O)NCc4ccco4)s3)CC2=O)cc1 (stereo not drawn)	-42%	2%	?	?	22µM*	?	Pol kappa inh-2=42*
COc1ccc2c(=O)c(C)c(-c3ccccc3)oc2c1CN(C)C	3%[19.4 µM]	.	.	.	.	.
COc1ccc(-c2ccnc3cc(C(=O)O)nn23)cc1	-6%	2%	107%	57%	0%	.
Cc1cnc(C(=O)NCC(=O)Nc2ccccc2Br)cn1	?	?	.	18µM*	32µM*	?	Pol kappa inh-2=?
CC(=O)c1c(-c2ccccc2)[nH]c2ccccc12	0%	.	39%	63%	3%	.
CSc1ccccc1NC(=O)c1cc2ncc(Br)cn2n1	?	.	?	-83%	45µM*	?
O=C(Nc1sc2c(c1C(=O)O)CCC2)C(=O)N1CCOCC1	-7%	-18%	?	?	20µM*	?
O=C(Oc1cccc([N+](=O)[O-])c1)c1ccc2c(=O)n3c(nc2c1)CCC3	?	.	.	40µM*	28µM*	76*
O=C(CNC(=O)C1CCCCC1)OCC(=O)c1ccc(C2CCCCC2)cc1	-4%	0%	.	-4%	.	.
COc1ccc(Cl)cc1NC(=O)Cn1nnc2sc(-c3ccccc3)cc2c1=O	-1%	0%	-11%	-7%	.	.
C[C@H]1Cc2c(-c3ccccc3)nc3c(c2CO1)CN(S(=O)(=O)c1ccc(C#N)cc1)CC3	.	16%[12.3 µM]	.	.	.	.
O=C(O)c1ccc(-n2[nH]c3c(c2=O)CCCC3)cc1	?	.	28µM*	?	35µM*	?	Pol kappa inh-2=24*
COc1ccc(C(=O)Nc2cccc(-c3nc4cccnc4s3)c2C)c(OC)c1	?	0%	2%	79µM*	-4%	.	Pol kappa inh-2=47*
CC(=O)Nc1ccc(C(=O)OCC(=O)N(c2ccccc2)C2CCCCC2)cc1	-10%	0%	.	0%	-24%	.
COc1ccc(C2Nc3ccccc3C(=O)N2Cc2ccccc2)cc1COc1ccc(NC(=O)c2ccccc2)cc1 (stereo not drawn)	.	0%	.	.	.	.
CON=C(C(=O)NC1C(=O)N2C(C(=O)O)=C(CSc3nc(=O)c(=O)[nH]n3C)CSC12)c1csc(N)n1 (stereo not drawn)	40µM*	.	.	?	32µM*	30*	Pol kappa inh-2=21*
CCOc1ccc(CCNC(=O)Cn2ncc3c([nH]c4ccccc43)c2=O)cc1OCC	-1%	5%	9%	16%	-10%	.
Cc1c(CCOC(=O)c2ccc(N3CCOCC3)c([N+](=O)[O-])c2)sc[n+]1CC#N	-17%	2%	?	?	50µM*	?	Pol kappa inh-2=75*
SMILES	Pol kappa inh-1	TDP1 block	POLB inh	Pol iota inh	Pol eta inh-1	Pol eta inh-2	others
Cc1cc(Br)ccc1SCC(=O)OC/C(O)=C(\C#N)c1nc2ccccc2[nH]1	1%	.	3%	34%	-11%	.
Cc1cc(C(=O)C(=O)Nc2nncs2)c(C)n1-c1ccc(Cl)cc1	-18%	14%	?	-25%	?	.
COc1cc(NS(=O)(=O)c2cnc(N)nc2)cc(OC)c1	-5%[60.1 µM]	-3%	29%	15%	15%	.
O=C1CN(C(=O)COC(=O)c2ccc([N+](=O)[O-])s2)c2ccccc2N1	-11%	3%	.	?	22µM*	?
CCOc1ccccc1/C=C\c1nc(O)c([N+](=O)[O-])c(=O)[nH]1	-16%	.	-10%	-17%	?	.
Cc1cc(C(=O)C(=O)Nc2nnc(C(C)C)s2)c(C)n1-c1ccccc1	-4%	9%	12%	11%	40µM*	?	Pol kappa inh-2=21*
Cc1cc(N2C(=O)c3ccccc3C2=O)no1	.	0%	.	.	.	.
Nc1ccc(-c2c3ccc(=O)cc-3oc3cc(O)ccc23)cc1C(=O)O	79µM*	.	45µM*	25µM*	20µM*	30*	Pol kappa inh-2=15*

Compound activity deposited in PubChem BioAssay by National Center for Advancing Translational Sciences (NCATS).
